In all, about 87,000 compounds went through this assay and about 540 (0.62%) were called active. The rule behind the calls is not given here. The sample as a whole holds a higher share of actives than the screen did. Results with a measured potency or affinity are listed apart.
assay: inhibitors of MT1-MMP promoter transcription, cell-based, luciferase reporter, luminescence (AID 618); conditions: MT1-MMP promoter luciferase reporter cells;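 note: actives suppress MT1-MMP promoter-driven transcription so potencies describe inhibitors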

SMILES	outcome
Cc1cccc(-n2ncc3c(NC(C)C)ncnc32)c1	inactive
CCOc1ccccc1Nc1nc(N)nc(CN(C)C2CCCCC2)n1	inactive
Cc1cccc(N2CCN(C(=O)c3ccc(CS(=O)(=O)c4ccccc4C)o3)CC2C)c1 (stereo not drawn)	active
Cc1oc(-c2ccc3c(c2)OCCO3)cc1C(=O)NC(CCC(=O)O)C(=O)O (stereo not drawn)	inactive
Cc1c(C(=O)N2CCOCC2)sc2nc(-c3ccccc3)cn12	inactive
CCOC(=O)c1cnc(-c2cccc(OC)c2)[nH]c1=O	inactive
CCOC(=O)c1c(C)[nH]c(C(=O)Nc2ccc3c(c2)OCO3)c1C	inactive
CSc1cc(-c2ccccc2)n(Cc2ccc(Cl)cc2Cl)c(=O)c1C#N	inactive
O=C(Cn1nc(C(=O)O)c2ccccc2c1=O)NCCC1=CCCCC1	inactive
O=C(CCC(=O)c1ccc(F)cc1)Nc1cccnc1	inactive
CCOC(=O)c1c(N)sc(C(=O)Nc2ccc3c(c2)OCO3)c1C	active
COc1cc(-c2nc(-c3ccccn3)no2)cc(OC)c1OC	inactive
Cn1cccc1C(=O)NC(=O)COC(=O)CC12CC3CC(CC(C3)C1)C2	inactive
O=C(O)CCn1c(=S)oc2ccccc21	inactive
N#Cc1c(/N=C/c2ccc(Br)s2)sc2c1CCC2	inactive
Cc1ccc(Nc2cc(C)nn2-c2nc(C)cc(=O)[nH]2)cc1	active
COc1cccc(N2CCN(c3ncnc4c3[nH]c3ccc(F)cc34)CC2C)c1 (stereo not drawn)	active

SMILES	outcome
CCOc1ccc(Nc2cc(C)nc(-n3nc(C)cc3C)n2)cc1	inactive
COc1ccc(Cl)cc1S(=O)(=O)N1CCN(C(=O)c2cc(OC)c(OC)c(OC)c2)CC1	inactive
Cc1cc(C(=O)COC(=O)C2COc3ccccc3O2)c(C)n1CC1CCCO1 (stereo not drawn)	inactive
O=C1CC(c2c[nH]c3ccccc23)C(=O)N1 (stereo not drawn)	inactive
COc1cccc(CSc2nc3sc(C)c(C)c3c(=O)n2Cc2ccco2)c1	inactive
O=C(CSCCO)Nc1ccc(C2CCCCC2)cc1	inactive
COc1cccc(-c2cc(C(=O)N3CCCCCC3)no2)c1	inactive
CC(=O)Nc1sc2c(c1C(N)=O)CCC2	inactive
CC(=O)Nc1ccc(-c2cn3ccsc3n2)cc1	inactive
COc1cccc(CNC(=O)c2cc3ccccn3n2)c1	inactive
O=C(c1ccco1)N1c2ccccc2Sc2ccccc21	inactive
CCOCc1nnc(NC(=O)CCc2ccccc2)s1	inactive
CCOc1ccc(-c2nc(-c3ccccc3)no2)cc1OCC	inactive
Cc1ccc(NC(=O)c2cccs2)cc1	inactive
CC(C)C(=O)N1CCc2cc(-c3csc(N)n3)ccc21	inactive
CS(=O)(=O)c1ccc2nc(NC(=O)c3cccs3)sc2c1	active
